# Results: PubChem BioAssay
# Several values for one entry are separate records, joined by “and”; a condition that tells them apart may be missing. Equal values may be shown once. A structure can be active in one record and inactive in another. Activity calls are given as the source filed them.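 Rule for the calls, unless noted: active = compounds whose cell count with miR-34 switched on is under 0.7 times the count with it off; inactive = the rest.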
# Legend:
# [1] = stimulators of nuclear beta-catenin in C2C12, primary screen, imaging, WNT3A-conditioned medium, mouse C2C12, NPC library (AID 1117326; in the data active = nuclear beta-catenin stimulation mostly above about 4.2%, no sharp cut-off; inactive = mostly below about 10%); details: stronger effect = higher value
# [2] = stimulators of insulin release from INS-1E, primary screen, cell-based, 5 mM glucose, NPC library (AID 1117329;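 active = compound raises insulin release from rat beta cells at 5 mM glucose, no numeric limit stated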); details: rat INS-1E insulin secretion, at 10 µM, stronger effect = higher value
# [3] = growth inhibition of GSK3B-pretreated HCT116 cells – cell-based, CellTiter-Glo, 0.2 to 20 µM (AID 1117336;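 active = compounds lowering colon cancer cell viability after pretreatment blocking the GSK3B kinase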); details: HCT116 viability after GSK3B inhibitor, at 20 µM, stronger effect = higher value
# [4] = inhibition of endothelial tube formation, primary screen, imaging, VEGF stimulated, CD31 staining, tube area, NPC library (AID 1117340;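 active = compound that reduces growth-factor-driven endothelial tube area in a mixed cell culture, no cutoff stated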); details: VEGF-stimulated ADSC/ECFC co-culture, at 10 µM, stronger effect = higher value
# [5] = glucagon-like peptide 1 release enhancers, primary assay, NCI-H716 cell line, NPC library (AID 1117341;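 active = compound raises GLP1 secretion from the human gut endocrine cells, with no numeric limit stated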); details: NCI-H716 cells, at 10 µM, stronger effect = higher value
# [6] = HCT116 colon cancer cell growth inhibition, primary screen, CellTiter-Glo luminescence, NPC library (AID 1117342;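 active = compounds that lower survival of HCT116 colon cancer cells in the luminescence readout, no numeric limit stated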); details: at 20 µM (top of the series)
# [7] = CellTiter-Glo luminescent readout of SW480 viability loss, NPC library primary (AID 1117343;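 active = compounds that lower viability of the colon cancer cells in the luminescence readout, with no numeric limit stated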); details: CellTiter-Glo luminescence; at 20 µM (top of the series)
# [8] = decreased DLD-1 cellular survival, CellTiter-Glo luminescent readout, NPC compound collection, primary HTS (AID 1117346;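 active = compounds that lower survival of DLD-1 colon cancer cells in the luminescence readout, no cutoff given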); details: DLD-1 viability, CellTiter-Glo luminescence; at 20 µM (top of the series)
# [9] = suppressors of polyQ aggregation in yeast, 75Q-TubU reporter (AID 1593); details: Yeast 75Q polyglutamine aggregation reporter
# [10] = inhibitors of mitochondrial cytochrome c release, biochemical, purified mitochondria (AID 1603); details: stronger effect = lower value;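 note: mouse liver mitochondria challenged with calcium chloride; signal normalized to the plate average as 100%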
# [11] = inhibitors of polyQ protein aggregation (AID 1604); details: polyglutamine-induced protein aggregation inhibition assay; stronger effect = higher value; tested at 2.5 µM
# [12] = biological target: 6-phosphogluconate dehydrogenase, decarboxylating (Homo sapiens) (UniProt P52209); test: 6PGD enzyme inhibitors, primary screen, biochemical, human, recombinant enzyme, NADPH absorbance (AID 1159550;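 active = at least 20% inhibition of 6-phosphogluconate dehydrogenase activity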); details: recombinant 6PGD, NADPH absorbance 341 nm; at 10 µM; stronger effect = higher value
# Sequence of 6-phosphogluconate dehydrogenase, decarboxylating (Homo sapiens) (P52209 whole entry, looked up): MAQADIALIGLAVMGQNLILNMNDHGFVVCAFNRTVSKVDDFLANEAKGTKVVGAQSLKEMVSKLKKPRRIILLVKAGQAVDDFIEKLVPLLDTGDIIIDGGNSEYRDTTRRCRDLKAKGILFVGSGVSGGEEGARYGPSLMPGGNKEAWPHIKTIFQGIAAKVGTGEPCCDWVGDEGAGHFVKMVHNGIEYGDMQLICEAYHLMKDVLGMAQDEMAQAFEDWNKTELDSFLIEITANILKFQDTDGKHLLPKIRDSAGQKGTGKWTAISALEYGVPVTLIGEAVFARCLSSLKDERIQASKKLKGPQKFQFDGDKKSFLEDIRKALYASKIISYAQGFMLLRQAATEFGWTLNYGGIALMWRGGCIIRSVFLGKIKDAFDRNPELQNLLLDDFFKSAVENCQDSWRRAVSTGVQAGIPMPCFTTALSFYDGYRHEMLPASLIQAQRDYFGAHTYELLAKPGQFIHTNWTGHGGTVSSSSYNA
# [13] = differential killing of epithelial or mesenchymal cells, primary screen, imaging, PC-3E GFP, TEM4-18 mCherry, co-culture (AID 1345086;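 active = compounds killing one labelled cell type while sparing the other, by normalised counts and ratio limits, not self-fluorescent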;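 for all read-outs here: cells exposed to compound for 72 h before imaging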;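 for red/green cell ratio (normalised): normalised mesenchymal count divided by normalised epithelial count so high means epithelial killing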); details: imaging cell counts, at 1 µM; for red/green cell ratio (normalised): actives lie on both sides
# [14] = system: Aerobactin synthetase IucA (Klebsiella pneumoniae hvKP1); test: Biochemical IucA enzyme inhibition primary screen of the Spectrum library (AID 1346200; call rule not given here;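 note: 100% = wells without compound and 0% = wells lacking enzyme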); details: malachite green pyrophosphate, A620, at 8 µM, stronger effect = lower value
# [15] = sensitizers of A549 cells to miR-34 induction, primary screen, imaging, A549 dox-inducible miR-34, nuclei and caspase counts (AID 1347080); details: A549 miR-34 inducible, Hoechst nuclei count, 48 h
# [16] = survival rescue of mitochondrial mutant cells in low glucose, primary screen, MELAS cybrids, Rieske KO mouse fibroblasts, CellTiter-Glo (AID 1508586;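 active = mean z-score across replicates of 1.96 or higher in either the MELAS or the Rieske mutant cell line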;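 note: z relative to plate mean and SD of compound and empty wells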)
# [17] = biological target: NAD(+) hydrolase SARM1 (Homo sapiens) (UniProt Q6SZW1); test: SARM1 TIR NADase inhibitors, cell lysate, NAD-Glo luminescence (AID 1508614;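 active = compound whose remaining NAD level is above about 45 nM, limit read from the data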;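 note: higher remaining NAD means stronger inhibition of SARM1 NADase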); details: SAM-TIR HEK293T lysate NADase, at 1 µM, stronger effect = higher value
# Sequence of NAD(+) hydrolase SARM1 (Homo sapiens) (Q6SZW1 whole entry, looked up, the tested form may be a part): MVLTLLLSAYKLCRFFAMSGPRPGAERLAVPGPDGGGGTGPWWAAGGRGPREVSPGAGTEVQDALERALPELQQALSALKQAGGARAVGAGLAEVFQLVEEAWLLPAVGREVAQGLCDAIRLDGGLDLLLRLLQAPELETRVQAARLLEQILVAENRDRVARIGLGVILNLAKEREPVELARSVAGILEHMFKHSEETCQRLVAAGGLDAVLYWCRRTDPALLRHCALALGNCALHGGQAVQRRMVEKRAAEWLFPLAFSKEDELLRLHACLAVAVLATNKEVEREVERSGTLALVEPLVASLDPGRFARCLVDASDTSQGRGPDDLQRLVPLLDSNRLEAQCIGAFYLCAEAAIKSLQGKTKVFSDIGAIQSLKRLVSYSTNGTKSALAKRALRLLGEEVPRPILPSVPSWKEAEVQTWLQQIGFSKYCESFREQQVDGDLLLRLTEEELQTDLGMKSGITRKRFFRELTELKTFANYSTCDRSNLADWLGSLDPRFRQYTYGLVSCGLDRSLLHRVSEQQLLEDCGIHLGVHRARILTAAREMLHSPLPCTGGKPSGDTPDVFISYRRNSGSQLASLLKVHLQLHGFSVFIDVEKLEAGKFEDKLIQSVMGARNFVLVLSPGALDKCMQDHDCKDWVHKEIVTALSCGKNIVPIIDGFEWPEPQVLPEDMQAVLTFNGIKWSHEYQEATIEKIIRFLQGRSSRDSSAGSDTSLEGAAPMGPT
# [18] = biological target: Mitogen-activated protein kinase 7 (Homo sapiens) (UniProt Q13164); test: ERK5 transactivation activators in reporter cells, primary screen, cell-based, HTS (AID 1508626;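 active = luciferase signal above three times the same-plate solvent-only control wells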;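 note: luciferase driven by Gal4-ERK5 fusion binding five Gal4 sites before minimal TATA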); details: HeLa Gal4-ERK5 transactivation, 18 h, at 5 µM, stronger effect = higher value
# Sequence of Mitogen-activated protein kinase 7 (Homo sapiens) (Q13164 whole entry, looked up, the tested form may be a part): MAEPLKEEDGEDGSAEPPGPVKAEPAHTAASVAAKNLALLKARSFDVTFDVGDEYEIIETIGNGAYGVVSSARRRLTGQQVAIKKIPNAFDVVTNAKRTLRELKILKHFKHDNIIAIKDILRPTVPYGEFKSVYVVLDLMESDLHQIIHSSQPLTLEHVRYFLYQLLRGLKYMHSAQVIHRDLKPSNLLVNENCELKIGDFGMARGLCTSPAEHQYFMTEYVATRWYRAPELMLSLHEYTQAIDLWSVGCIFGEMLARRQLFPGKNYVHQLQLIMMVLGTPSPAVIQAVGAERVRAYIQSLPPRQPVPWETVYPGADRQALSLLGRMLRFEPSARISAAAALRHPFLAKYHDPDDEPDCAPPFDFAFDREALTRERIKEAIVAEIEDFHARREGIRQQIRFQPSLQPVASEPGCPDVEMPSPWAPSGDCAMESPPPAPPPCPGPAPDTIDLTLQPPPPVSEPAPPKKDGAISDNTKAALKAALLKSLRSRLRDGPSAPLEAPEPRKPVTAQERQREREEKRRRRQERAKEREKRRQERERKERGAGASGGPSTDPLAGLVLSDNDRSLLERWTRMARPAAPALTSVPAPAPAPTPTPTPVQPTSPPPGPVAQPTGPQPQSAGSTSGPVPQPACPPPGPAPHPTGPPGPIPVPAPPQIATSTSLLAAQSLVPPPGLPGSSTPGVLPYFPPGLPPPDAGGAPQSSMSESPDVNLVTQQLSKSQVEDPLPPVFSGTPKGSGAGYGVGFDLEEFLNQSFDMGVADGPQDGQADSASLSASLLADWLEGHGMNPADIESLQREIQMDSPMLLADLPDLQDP
# [19] = viability rescue of complex I mutant cybrids, primary screen, cell-based, galactose medium, ATP luminescence (AID 1645843;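 active = z-score of at least 1.8 in each of two replicates, scored against plate mean and spread of sample wells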;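 note: positive z means more ATP and so rescue of galactose-driven cybrid death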); details: complex I mutant cybrid cells, 72 h, stronger effect = higher value
# [20] = liver-stage malaria parasite growth inhibition, primary screen, cell-based, HepG2, luciferase luminescence, HepG2 viability (AID 624349; in the data active = parasite load remaining mostly below about 12%, no sharp cut-off; inactive = mostly above about 10%;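 note: 100% = mean of DMSO negative control wells on the same plate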); details: P. berghei liver stage in HepG2, luciferase luminescence, concentration not given here; parasite load remaining: stronger effect = lower value; viability: measured here: HepG2 viability without parasites
# [21] = measured here: epithelial PC-3E GFP cell survival
# [22] = measured here: mesenchymal TEM4-18 mCherry cell survival
# [23] = measured here: total cells without miR-34 induction
# [24] = MELAS cybrid survival, CellTiter-Glo 48 h, stronger effect = higher value
# [25] = Rieske KO mouse fibroblast survival, CellTiter-Glo 72 h
# [26] = measured here: relative caspase fold change +Dox/-Dox
# [27] = measured here: total cells with miR-34 induction, stronger effect = lower value
compound,measurement,setting,value
OCCOc1ccccc1,nuclear beta-catenin stimulation,[1]; at 10 µM,0.5% (inactive)
same,nuclear beta-catenin stimulation,"[1]; stimulation, at 2 µM",0.3%
same,insulin secretion stimulation,[2],-1.8% (inactive)
same,viability decrease,[3],-10.3% (inactive)
same,tube area decrease,[4],8.6% (inactive)
same,GLP1 secretion stimulation,[5],3.7% (inactive)
same,inhibition of viability,[6],-10.6% (inactive)
same,viability decrease (inhibition),[7],24.2% (inactive)
same,viability decrease (inhibition),[8],-1.2% (inactive)
CN(C)[C@@H]1C(=O)C(C(N)=O)=C(O)[C@@]2(O)C(=O)C3=C(O)c4c(O)cccc4[C@@](C)(O)[C@H]3C[C@@H]12,score,[9],0.85
same,cytochrome c release ratio,[10],2.45
same,inhibition of aggregation,[11],47.2%
same,nuclear beta-catenin stimulation,[1]; at 10 µM,1% (inactive)
same,nuclear beta-catenin stimulation,"[1]; stimulation, at 2 µM",1.9%
same,insulin secretion stimulation,[2],2.5% (inactive)
same,viability decrease,[3],-202% (inactive)
same,tube area decrease,[4],9.8% (inactive)
same,GLP1 secretion stimulation,[5],-2.8% (inactive)
same,inhibition of viability,[6],12.1% (inactive)
same,viability decrease (inhibition),[7],43.4% (inactive)
same,viability decrease (inhibition),[8],73.3% (active)
same,inhibition,[12],-5.09% (inactive)
same,red/green cell ratio (normalised),[13],0.98 (inactive) and 1.18 (inactive)
same,normalised cell number,[13]; [21],0.93 and 1.05
same,normalised cell number,[13]; [22],0.91 and 1.24
same,activity remaining,[14],92.7% (inactive)
same,cell count,[15]; [23],7550 and 8910 and 10100
same,z-score,[16]; [24],4.37 (active) and -3.68 (inactive) and 0.0486
same,z-score,[16]; [25],0.792 and -3.53 and 2.26
same,remaining NAD,[17],10 nM (inactive)
same,luciferase signal,[18],324 AU (active)
same,z-score,[19],2.65 (active)
CCCC(C)(COC(N)=O)COC(=O)NC(C)C (configuration not stated),score,[9],1.44
same,cytochrome c release ratio,[10],0.68
same,inhibition of aggregation,[11],85.8%
same,nuclear beta-catenin stimulation,[1]; at 10 µM,0.1% (inactive)
same,nuclear beta-catenin stimulation,"[1]; stimulation, at 2 µM",-0.6%
same,insulin secretion stimulation,[2],3.4% (inactive)
same,viability decrease,[3],-38.7% (inactive)
same,tube area decrease,[4],14.3% (inactive)
same,GLP1 secretion stimulation,[5],-1.3% (inactive)
same,inhibition of viability,[6],-14.1% (inactive)
same,viability decrease (inhibition),[7],-5.3% (inactive)
same,viability decrease (inhibition),[8],-12.4% (inactive)
same,inhibition,[12],-0.85% (inactive)
same,red/green cell ratio (normalised),[13],1.05 (inactive)
same,normalised cell number,[13]; [21],1.17
same,normalised cell number,[13]; [22],1.23
same,activity remaining,[14],115% (inactive)
same,fold change,[15]; stronger effect = lower value,0.952 (inactive) and 0.896 (inactive) and 0.902 (inactive)
same,fold change,[15]; [26],1.07 and 1.02 and 3.4
same,cell count,[15]; [27],10700 and 9140 and 11300
same,cell count,[15]; [23],11200 and 10200 and 12600
same,z-score,[16]; [24],0.305 (inactive)
same,z-score,[16]; [25],0.223
same,remaining NAD,[17],10 nM (inactive)
same,luciferase signal,[18],40 AU (inactive)
same,z-score,[19],1.27 (inactive)
C[C@@H]1C[C@@H]([C@H](O)CC2CC(=O)NC(=O)C2)C(=O)[C@@H](C)C1,score,[9],0.04
same,cytochrome c release ratio,[10],1.07
same,inhibition of aggregation,[11],91.3%
same,parasite load remaining,[20],-0.1% (active) and 5.12% (inactive) and 0% (inactive)
same,viability,[20],87.3% and 76.3% and 87.1%
same,nuclear beta-catenin stimulation,[1]; at 10 µM,28.9% (inactive)
same,nuclear beta-catenin stimulation,"[1]; stimulation, at 2 µM",25.8%
same,insulin secretion stimulation,[2],-1% (inactive)
same,viability decrease,[3],88.7% (active)
same,tube area decrease,[4],103% (active)
same,GLP1 secretion stimulation,[5],-4.7% (inactive)
same,inhibition of viability,[6],78.7% (active)
same,viability decrease (inhibition),[7],68.4% (active)
same,viability decrease (inhibition),[8],67.6% (active)
same,inhibition,[12],-13.3% (inactive)
same,red/green cell ratio (normalised),[13],0.97 (inactive)
same,normalised cell number,[13]; [21],0.98
same,normalised cell number,[13]; [22],0.96
same,activity remaining,[14],112% (inactive)
same,fold change,[15]; stronger effect = lower value,1.05 (inactive) and 0.852 (inactive)
same,fold change,[15]; [26],1.03 and 1.84
same,cell count,[15]; [27],2100 and 2650
same,cell count,[15]; [23],1990 and 3110
same,z-score,[16]; [24],-0.121
same,z-score,[16]; [25],4.57
same,remaining NAD,[17],10 nM (inactive)
same,luciferase signal,[18],20 AU (inactive)
O=C(O)c1nn(Cc2ccc(Cl)cc2Cl)c2ccccc12,nuclear beta-catenin stimulation,[1]; at 10 µM,1.4% (inactive)
same,nuclear beta-catenin stimulation,"[1]; stimulation, at 2 µM",4.8%
same,insulin secretion stimulation,[2],4.2% (inactive)
same,viability decrease,[3],31.1% (inactive)
same,tube area decrease,[4],-29.5% (inactive)
same,GLP1 secretion stimulation,[5],4.9% (inactive)
same,inhibition of viability,[6],19.6% (inactive)
same,viability decrease (inhibition),[7],24.5% (inactive)
same,viability decrease (inhibition),[8],3.6% (inactive)
same,inhibition,[12],4.63% (inactive)
same,red/green cell ratio (normalised),[13],0.98 (inactive)
same,normalised cell number,[13]; [21],0.85
same,normalised cell number,[13]; [22],0.83
same,fold change,[15]; stronger effect = lower value,1.1 (inactive) and 0.951 (inactive) and 0.966 (inactive)
same,fold change,[15]; [26],0.953 and 0.659 and 0.627
same,cell count,[15]; [27],10200 and 7460 and 7860
same,cell count,[15]; [23],9270 and 7840 and 8130
same,z-score,[16]; [24],-0.0995 (inactive)
same,z-score,[16]; [25],-0.0829
same,remaining NAD,[17],10 nM (inactive)
same,z-score,[19],2.35 (active) and 0.985 (inactive)
C[C@]12CC[C@H]3[C@@H](CCC4=CC(=O)CC[C@@]43C)[C@@H]1CC[C@@H]2C(=O)O,nuclear beta-catenin stimulation,[1]; at 10 µM,0.7% (inactive)
same,nuclear beta-catenin stimulation,"[1]; stimulation, at 2 µM",0.3%
same,insulin secretion stimulation,[2],0.2% (inactive)
same,viability decrease,[3],3.5% (inactive)
same,tube area decrease,[4],8.1% (inactive)
same,GLP1 secretion stimulation,[5],-3.2% (inactive)
same,inhibition of viability,[6],5.9% (inactive)
same,viability decrease (inhibition),[7],-1.3% (inactive)
same,viability decrease (inhibition),[8],2.4% (inactive)
CCC(=O)O[C@@H]1C=C2CCC3C(CCC4(C)C3CC[C@@H]4OC(=O)CC)C2CC1 (some centres not stated),nuclear beta-catenin stimulation,[1]; at 10 µM,-0.9% (inactive)
same,nuclear beta-catenin stimulation,"[1]; stimulation, at 2 µM",1.3%
same,insulin secretion stimulation,[2],4.8% (inactive)
same,viability decrease,[3],7.6% (inactive)
same,tube area decrease,[4],-11.8% (inactive)
same,GLP1 secretion stimulation,[5],-4.4% (inactive)
same,inhibition of viability,[6],21.4% (inactive)
same,viability decrease (inhibition),[7],13.2% (inactive)
same,viability decrease (inhibition),[8],9.9% (inactive)
O=[N+]([O-])/N=C1\NCCN1Cc1ccc(Cl)nc1,nuclear beta-catenin stimulation,[1]; at 10 µM,0.9% (inactive)
same,nuclear beta-catenin stimulation,"[1]; stimulation, at 2 µM",1.2%
same,insulin secretion stimulation,[2],-1.2% (inactive)
same,viability decrease,[3],-10.2% (inactive)
same,tube area decrease,[4],-4.1% (inactive)
same,GLP1 secretion stimulation,[5],-2% (inactive)
same,inhibition of viability,[6],9.4% (inactive)
same,viability decrease (inhibition),[7],27.9% (inactive)
same,viability decrease (inhibition),[8],-0.3% (inactive)
same,inhibition,[12],-7.9% (inactive)
c1ccc2nc(N3CCNCC3)ccc2c1,score,[9],1.22
same,cytochrome c release ratio,[10],0.9
same,inhibition of aggregation,[11],63.9%
same,parasite load remaining,[20],73.5% (inactive) and 55.7% (inactive) and 53.7% (inactive)
same,viability,[20],107% and 72.2% and 102%
same,nuclear beta-catenin stimulation,[1]; at 10 µM,0.1% (inactive)
same,nuclear beta-catenin stimulation,"[1]; stimulation, at 2 µM",-1.9%
same,insulin secretion stimulation,[2],4% (inactive)
same,viability decrease,[3],41.7% (inactive)
same,tube area decrease,[4],-4.1% (inactive)
same,GLP1 secretion stimulation,[5],3.6% (inactive)
same,inhibition of viability,[6],56.9% (active)
same,viability decrease (inhibition),[7],54.9% (active)
same,viability decrease (inhibition),[8],25% (inactive)
same,inhibition,[12],9.28% (inactive)
same,red/green cell ratio (normalised),[13],1.18 (inactive)
same,normalised cell number,[13]; [21],1.13
same,normalised cell number,[13]; [22],1.34
same,activity remaining,[14],124% (inactive)
same,fold change,[15]; stronger effect = lower value,0.855 (inactive) and 0.953 (inactive) and 0.849 (inactive)
same,fold change,[15]; [26],1.3 and 0.736 and 5.89
same,cell count,[15]; [27],9120 and 9090 and 11300
same,cell count,[15]; [23],10700 and 9530 and 13400
same,z-score,[16]; [24],0.387 (inactive)
same,z-score,[16]; [25],0.0895
same,remaining NAD,[17],10 nM (inactive)
same,luciferase signal,[18],28 AU (inactive)
same,z-score,[19],-0.47 (inactive)
